Assay [1] in a line: inhibitors of PAF-induced NFkB signaling in CF airway cells, dose response, cell-based, uHTS hits, panel, cytotoxicity readout (AID 624344). Conditions: CF bronchial epithelial cells, PAF-induced NFkB reporter inhibition, with PAF, run 1; at 79 µM (top of the series) unless noted.
Experiment in assay [2]: as above
Conditions: CF bronchial epithelial cells, PAF-induced NFkB reporter inhibition, with PAF, run 2; at 79 µM (top of the series) unless noted.

In general, inhibition refers to the drop in the measured response relative to a control, in per cent. Consider `CNc1ccc2ncc(-c3ccc(OC)c(OC)c3)n2n1`, for which the inhibition in assay [1] is 106%; in assay [2], 118%.
Take `CC(=C/c1ccccc1)/C=N/n1c(-c2ccncc2)n[nH]c1=S`: the inhibition stood at 110% in assay [1] and 103% in assay [2].
For `O=C(NCCc1ccccc1)c1coc(=O)c(Br)c1` the same measures were 84% and 106% [at 39.5 µM].
On to `Cc1cc(C)c2nc(C(F)(F)F)c(C#N)c(N)c2c1`, for which the inhibition in assay [1] is 97.7%; in assay [2], 90.1%.
Consider `COc1ccc(-c2nc(NC(=O)c3ccc(OCC(=O)Nc4ccc(F)cc4)c(OC)c3)sc2C)cc1`, for which the inhibition in assay [1] came to 91.7%; in assay [2], 96.2%.
In the case of `Cc1ccc(NC(=O)c2nc[nH]c2C(=O)NCCCNC(=O)c2[nH]cnc2C(=O)Nc2ccc(C)cc2)cc1`, the inhibition in assay [1] came to 108%; in assay [2], 95.2%.
The matching figures for `COc1ccc(-c2cc(=O)oc3cc(OC(=O)C4CCCCC4)ccc23)cc1`: 110% and 101%.
`CC(=O)Nc1ccc(NC(=O)COC(=O)c2c3c(nc4ccccc24)CCN(Cc2ccccc2)C3)cc1`: the inhibition was 92.5% in assay [1] and 89.8% in assay [2].
The matching figures for `C/C(=N/NC(=O)c1cccs1)c1ccc(NC(=O)COc2ccc(Cl)cc2)cc1`: 87% and 72.9%.
For `Brc1cccc(CSc2nnc(-c3ccncc3)o2)c1` the same measures were 105% and 99%.
In the case of `Cc1ccc(NC(=O)CSc2ncnc3ccccc23)cc1S(=O)(=O)N1CCOCC1`, the values for the inhibition in assay [1] and in assay [2] were 110% and 98.4%, respectively.
`Cc1cc(C)c(C#N)c(SCC(=O)c2ccc(Cl)cc2Cl)n1`: the results for the inhibition in assay [1] and in assay [2] were 111% and 101%, respectively.
Regarding `Cc1nnc(Sc2nc3ccccc3o2)c2ccccc12`, the results for the inhibition in assay [1] and in assay [2] were 98.3% and 107%, respectively.
For `CN(C)CCCN(C(=O)CCOc1ccccc1)c1nc2ccc(F)cc2s1`, the inhibition in assay [1] worked out at 101%; in assay [2], 105%.
As for `CC1Sc2ccc(Cl)cc2-c2nc(N)ncc21` (stereo not given), the inhibition in assay [1] stood at 102%; in assay [2] it was 108%.

Source of the values: PubChem BioAssay.
